Inhibition of binding data for 1 compound are collected here from PubChem BioAssay AID743088 (The Scripps Research Institute Molecular Screening Center, 2013).

The structures appear in SMILES notation. Values without a mark were called inactive.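 How the source made its calls: active means binding inhibited by at least 50%, or stimulated by at least 50%, shown as inhibition of -50% or lower; inactive means the rest.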

The subject of the assay is Phorbol Ester. Nature of the assay: radioligand displacement at 30 receptors – biochemical, Panlabs HitProfilingScreen, selectivity assay for AVPR1a antagonist project, profiling panel (AID 743088). To be noted: 30 targets, at 10 µM, hits give high values. (Loss of bound radioactivity is the signal in a displacement assay; it reports binding, not function.)

For the compound `O=C(C1CCN(c2ccc(Cl)cn2)CC1)N(CC1CC1)c1ccc(Cl)cc1`, the inhibition of binding is -13%.
